Counter-ions that a name gives are not always drawn. ± gives the standard deviation of the averaged measurements.
Legend:
[1] = tested on: Saccharomyces cerevisiae BY4741 SeMeCo community; assay: mean cell size (pixel area) (pixels); higher = larger cells; settings: 10 µM; 24 h; SM minimal medium
Outline: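 Yeast cells were fixed with paraformaldehyde, imaged by automated confocal microscopy and analysed in Harmony to obtain mean cell pixel area per well. They came from a four-plasmid fluorescent Saccharomyces cerevisiae BY4741 community, each plasmid complementing one auxotrophy and carrying a fluorescent marker. Before imaging, 70 µl of culture at OD600 = 0.3 was incubated for 24 h in SM medium in 384-well plates predosed acoustically with drug (final 10 µM). Values are means of 3 replicates. Same SeMeCo high-content imaging drug screen: Selleck FDA-approved drugs at 10 µM, 24 h in SM medium, 384-well plates, 3 replicates.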

[2] = tested on: Saccharomyces cerevisiae BY4741 SeMeCo community; assay: z-score of prototroph abundance vs DMSO median; higher = larger share of this subpopulation than in DMSO controls; settings: 10 µM; 24 h; SM minimal medium; subpopulation (auxotrophy): Prototroph
Outline: (§1)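 Cells of a Saccharomyces cerevisiae BY4741 community, carrying four plasmids that each restored one auxotrophy and encoded a distinct fluorescent protein, were pre-grown overnight to OD600 1.0 and diluted to 0.3. A 70 µl volume was added to 384-well plates acoustically predosed with library drugs (10 µM final) and grown 24 h in minimal SM medium. After paraformaldehyde fixation, automated confocal microscopy was used, with single-auxotroph fluorescent strains for thresholds and autofluorescence correction. The abundance of each subpopulation was scored as a z-score against the vehicle-well median.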

[3] = tested on: Saccharomyces cerevisiae BY4741 SeMeCo community; assay: z-score of subpopulation abundance vs DMSO median, subpopulation auxotrophic for M; higher = larger share of this subpopulation than in DMSO controls; settings: 10 µM; 24 h; SM minimal medium; subpopulation (auxotrophy): M
Outline: as §1

[4] = tested on: Saccharomyces cerevisiae BY4741 SeMeCo community; assay: z-score of subpopulation abundance vs DMSO median, subpopulation auxotrophic for L; higher = larger share of this subpopulation than in DMSO controls; settings: 10 µM; 24 h; SM minimal medium; subpopulation (auxotrophy): L
Outline: as §1

[5] = tested on: Saccharomyces cerevisiae BY4741 SeMeCo community; assay: z-score of subpopulation abundance vs DMSO median, subpopulation auxotrophic for U; higher = larger share of this subpopulation than in DMSO controls; settings: 10 µM; 24 h; SM minimal medium; subpopulation (auxotrophy): U
Outline: as §1

[6] = tested on: Saccharomyces cerevisiae BY4741 SeMeCo community; assay: z-score of subpopulation abundance vs DMSO median, subpopulation auxotrophic for H; higher = larger share of this subpopulation than in DMSO controls; settings: 10 µM; 24 h; SM minimal medium; subpopulation (auxotrophy): H
Outline: as §1

[7] = tested on: Saccharomyces cerevisiae BY4741 SeMeCo community; assay: z-score of subpopulation abundance vs DMSO median, subpopulation auxotrophic for LM; higher = larger share of this subpopulation than in DMSO controls; settings: 10 µM; 24 h; SM minimal medium; subpopulation (auxotrophy): LM
Outline: as §1

[8] = tested on: Saccharomyces cerevisiae BY4741 SeMeCo community; assay: z-score of subpopulation abundance vs DMSO median, subpopulation auxotrophic for HM; higher = larger share of this subpopulation than in DMSO controls; settings: 10 µM; 24 h; SM minimal medium; subpopulation (auxotrophy): HM
Outline: as §1

[9] = tested on: Saccharomyces cerevisiae BY4741 SeMeCo community; assay: z-score of subpopulation abundance vs DMSO median, subpopulation auxotrophic for HU; higher = larger share of this subpopulation than in DMSO controls; settings: 10 µM; 24 h; SM minimal medium; subpopulation (auxotrophy): HU
Outline: as §1

[10] = tested on: Saccharomyces cerevisiae BY4741 SeMeCo community; assay: z-score of subpopulation abundance vs DMSO median, subpopulation auxotrophic for UM; higher = larger share of this subpopulation than in DMSO controls; settings: 10 µM; 24 h; SM minimal medium; subpopulation (auxotrophy): UM
Outline: as §1

[11] = tested on: Saccharomyces cerevisiae BY4741 SeMeCo community; assay: z-score of subpopulation abundance vs DMSO median, subpopulation auxotrophic for HL; higher = larger share of this subpopulation than in DMSO controls; settings: 10 µM; 24 h; SM minimal medium; subpopulation (auxotrophy): HL
Outline: as §1

[12] = tested on: Saccharomyces cerevisiae BY4741 SeMeCo community; assay: z-score of subpopulation abundance vs DMSO median, subpopulation auxotrophic for HLU; higher = larger share of this subpopulation than in DMSO controls; settings: 10 µM; 24 h; SM minimal medium; subpopulation (auxotrophy): HLU
Outline: as §1

[13] = tested on: Saccharomyces cerevisiae BY4741 SeMeCo community; assay: z-score of subpopulation abundance vs DMSO median, subpopulation auxotrophic for HLM; higher = larger share of this subpopulation than in DMSO controls; settings: 10 µM; 24 h; SM minimal medium; subpopulation (auxotrophy): HLM
Outline: as §1

[14] = tested on: Saccharomyces cerevisiae BY4741 SeMeCo community; assay: z-score of subpopulation abundance vs DMSO median, subpopulation auxotrophic for HUM; higher = larger share of this subpopulation than in DMSO controls; settings: 10 µM; 24 h; SM minimal medium; subpopulation (auxotrophy): HUM
Outline: as §1

[15] = tested on: Saccharomyces cerevisiae BY4741 SeMeCo community; assay: z-score of subpopulation abundance vs DMSO median, subpopulation auxotrophic for LUM; higher = larger share of this subpopulation than in DMSO controls; settings: 10 µM; 24 h; SM minimal medium; subpopulation (auxotrophy): LUM
Outline: as §1

[16] = tested on: Saccharomyces cerevisiae BY4741 SeMeCo community; assay: z-score of subpopulation abundance vs DMSO median, subpopulation auxotrophic for HLUM; higher = larger share of this subpopulation than in DMSO controls; settings: 10 µM; 24 h; SM minimal medium; subpopulation (auxotrophy): HLUM
Outline: as §1

[17] = tested on: Saccharomyces cerevisiae BY4741 SeMeCo community; assay: z-score of subpopulation abundance vs DMSO median, subpopulation auxotrophic for LU; higher = larger share of this subpopulation than in DMSO controls; settings: 10 µM; 24 h; SM minimal medium; subpopulation (auxotrophy): LU
Outline: as §1

| SMILES | mean cell size [1] | z-score of prototroph abundance [2] | z-score of subpopulation abundance [3] | z-score of subpopulation abundance [4] | z-score of subpopulation abundance [5] | z-score of subpopulation abundance [6] | z-score of subpopulation abundance [7] | z-score of subpopulation abundance [8] | z-score of subpopulation abundance [9] | z-score of subpopulation abundance [10] | z-score of subpopulation abundance [11] | z-score of subpopulation abundance [12] | z-score of subpopulation abundance [13] | z-score of subpopulation abundance [14] | z-score of subpopulation abundance [15] | z-score of subpopulation abundance [16] | z-score of subpopulation abundance [17] |
| --- | --- | --- | --- | --- | --- | --- | --- | --- | --- | --- | --- | --- | --- | --- | --- | --- | --- |
| CCN1CCCC1CNC(=O)c1cc(S(=O)(=O)CC)c(N)cc1OC (configuration not stated) [Amisulpride] | 12.4 ± 0.13 | 0.14 | 0.12 | -0.08 | 0.31 | 0.19 | -0.1 | -1.17 | 0.3 | 0.04 | -0.73 | -0.63 | -0.87 | -0.03 | -0.21 | -0.8 |  |
| CC1(C)S[C@@H]2[C@H](NC(=O)[C@H](N)c3ccc(O)cc3)C(=O)N2[C@H]1C(=O)O [Amoxicillin trihydrate] | 12.19 ± 0.082 | -0.1 | 0.05 |  | 0.03 | -0.05 |  | -0.15 | 0.31 | 0.19 | -0.69 | 0.3 |  | -0.08 |  | -0.21 | 0.61 |
| CCCCOc1ccc(C(=O)CCN2CCCCC2)cc1 [Dyclonine HCl] | 12.2 ± 0.23 | 0.35 | 0.29 |  | -0.57 | -0.1 | 0.14 | -0.09 | 0.17 | -0.42 | -0.74 | -0.26 |  | 0.17 | -0.27 | -0.65 | -0.73 |
| Nc1ccc(S(=O)(=O)Nc2cnc3ccccc3n2)cc1 [Sulfaquinoxaline sodium] | 12 ± 0.22 | -0.68 | 1.16 | -1.08 | 1.01 | -1.04 | 0.34 | 0.61 | 1.05 | 1.56 | -0.29 | 0.31 | -0.05 | 0.79 | 0.81 | -0.23 |  |
| CC[C@H]1OC(=O)[C@H](C)[C@@H](O[C@H]2C[C@@](C)(OC)[C@@H](O)[C@H](C)O2)[C@H](C)[C@@H](O[C@@H]2O[C@H](C)C[C@H](N(C)C)[C@H]2O)[C@](C)(O)C[C@@H](C)[C@@H]2N[C@@H](COCCOC)O[C@H]([C@H]2C)[C@]1(C)O [Dirithromycin] | 12.3 ± 0.27 | 0.11 | 0.26 | 0.38 | 0.26 | -0.21 | 0.49 | -0.53 | -0.26 | -0.05 | -0.09 | -0.71 | -0.77 | -0.1 | 0.3 | -0.46 |  |
| CC1=C(CC(=O)O)c2cc(F)ccc2/C1=C\c1ccc([S+](C)[O-])cc1 (configuration not stated) [Sulindac] | 12.4 ± 0.21 |  | 0.53 |  | -1.92 | 0.69 | 1.7 | 0.57 | -0.74 | -1.2 | 0.1 | -0.15 |  | -0.07 | 0.36 | -0.02 | -0.59 |
| CCCC1CC(C(=O)NC(C(C)Cl)C2OC(SC)C(O)C(O)C2O)N(C)C1 (configuration not stated) [Clindamycin alcoholate] |  | -0.45 | 0.25 |  | -0.8 |  | 1.04 |  | -0.93 | -0.51 |  | -0.02 |  | 0.14 | 0.51 | -0.12 | -0.02 |
| O=C(O)c1ccccc1O [Salicylic acid] |  | 0.79 | -0.07 |  | -0.01 |  |  | 0.33 | -1 | -0.89 | -0.19 | -0.57 |  |  | -0.79 | -0.68 | -0.68 |
| Cc1cc(O)cc(C)c1Cl [Chloroxylenol] | 12.7 ± 0.17 | -1.56 | 0.89 |  | 0.84 | 0.68 | 0.41 | 0.32 | 1.05 |  | 0.81 | 0.24 |  | 0.68 | 0.54 | 0.12 | 0.64 |
| C[C@@H](c1nc(-c2ccc(C#N)cc2)cs1)[C@](O)(Cn1cncn1)c1cc(F)ccc1F [Isavuconazole] | 11.95 ± 0.079 | -10.4 | -1.83 |  |  | 15.6 | 1.61 | 8.09 | 8.91 | 13.4 | 9.84 | 6.83 | 15.5 |  | 7.48 |  | 0.81 |
| Cc1cc(-c2ccc(/N=N/c3ccc4c(S(=O)(=O)O)cc(S(=O)(=O)O)c(N)c4c3O)c(C)c2)ccc1/N=N/c1ccc2c(S(=O)(=O)O)cc(S(=O)(=O)O)c(N)c2c1O [Evans Blue] | 13.5 ± 0.98 | -9.18 | -14.3 |  | 1.78 | 4.9 | -5.69 | -7.3 | 10.3 | -9.56 | 8.09 | 429 | -2.86 |  | -5.24 | -2.52 | 4.41 |
| CC(=O)OCC[N+](C)(C)C [Acetylcholine iodide] | 12.42 ± 0.1 | 1.05 | -0.32 | -0.73 | 0.13 | -0.21 | -0.62 | -1.48 | -0.12 | -0.32 | -0.89 | 0.05 | -1.52 | -0.36 | -1.27 | -1.3 |  |
| N[C@@H]1CCCCN(c2c(F)cc3c(=O)c(C(=O)O)cn(C4CC4)c3c2Cl)C1 [Besifloxacin HCl] | 12 ± 0.16 | -0.33 | -0.11 | 0.15 | 0.87 | 0.1 | 0.38 | -0.14 | 0.44 | -0.28 | -0.33 | 0.25 | 0.44 | -0.3 | -0.19 | 0.22 |  |
| CCCCOc1cc(C(=O)OCCN(CC)CC)ccc1N [Oxybuprocaine HCl] | 12.6 ± 0.3 | -0.08 | 0.72 | 0.22 | -0.29 | -0.22 | 0.31 | 0.19 | 0.6 |  | 0.21 | -0.16 | 1.25 | 0.57 | 0.25 | 0.34 |  |
| Cc1c(C(N)=O)cc([N+](=O)[O-])cc1[N+](=O)[O-] [Dinitolmide] | 12.4 ± 0.22 | -0.01 | -0.14 | 0.45 | 0.48 | -0.33 | 0.46 | -0.5 | 0.78 | 0.34 | -0.36 | -0.18 | -0.3 | -0.56 | -0.13 | 0.38 |  |

Reference: the supplement of paper PMC8975748
